Data on one sequence can be found in PMC7862700, “An all-to-all approach to the identification of sequence-specific readers for epigenetic DNA modifications on cytosine”.

What all share (assay): DAPPL (digital affinity profiling via proximity ligation, sequencing); 10 mM Tris-HCl pH 7.5, 50 mM NaCl, 1 mM DTT, 4% glycerol, room temperature, 30 min; GST-TFs on glutathione beads, 16-mer random dsDNA library, 0.1% formaldehyde crosslink after washing; high values mean tight binding
One experiment deals with T1, FLI1 (Homo sapiens, UniProt Q01543 1-452).
T1 sequence: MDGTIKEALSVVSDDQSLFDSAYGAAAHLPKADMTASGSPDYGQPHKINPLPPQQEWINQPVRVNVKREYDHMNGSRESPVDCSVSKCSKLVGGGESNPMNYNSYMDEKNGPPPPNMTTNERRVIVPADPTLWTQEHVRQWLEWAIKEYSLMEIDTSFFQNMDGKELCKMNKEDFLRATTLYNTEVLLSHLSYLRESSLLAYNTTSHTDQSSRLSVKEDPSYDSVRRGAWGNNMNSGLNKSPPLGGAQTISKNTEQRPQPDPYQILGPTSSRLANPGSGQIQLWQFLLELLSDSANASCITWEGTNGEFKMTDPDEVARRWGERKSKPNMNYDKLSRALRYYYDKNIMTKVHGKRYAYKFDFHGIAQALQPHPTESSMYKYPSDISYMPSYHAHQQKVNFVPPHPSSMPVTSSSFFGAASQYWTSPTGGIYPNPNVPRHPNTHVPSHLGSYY
Particulars: protein: recombinant; tags: N-terminal GST; dsDNA, one strand shown. Put shortly:
(§1)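 Sequencing on an Illumina NextSeq500 followed washing, crosslinking with 0.1% formaldehyde, proximity ligation (BsaI/T4 ligase, 1 h, 37 °C) and PCR amplification of pools that had been incubated for 30 min at room temperature with 200 nmole of a random double-stranded 16-mer DNA library in Tris/NaCl/DTT/glycerol buffer. Each pool held DNA-barcoded human transcription factors, expressed in yeast as GST fusions and captured on glutathione beads, plus a tag-only sample. Binding signal is a hexamer's read frequency for a factor divided by its frequency in the tag-only sample.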

For the next experiment, the target named is T2, ELK1 (Homo sapiens, UniProt P19419 1-428).
T2 sequence: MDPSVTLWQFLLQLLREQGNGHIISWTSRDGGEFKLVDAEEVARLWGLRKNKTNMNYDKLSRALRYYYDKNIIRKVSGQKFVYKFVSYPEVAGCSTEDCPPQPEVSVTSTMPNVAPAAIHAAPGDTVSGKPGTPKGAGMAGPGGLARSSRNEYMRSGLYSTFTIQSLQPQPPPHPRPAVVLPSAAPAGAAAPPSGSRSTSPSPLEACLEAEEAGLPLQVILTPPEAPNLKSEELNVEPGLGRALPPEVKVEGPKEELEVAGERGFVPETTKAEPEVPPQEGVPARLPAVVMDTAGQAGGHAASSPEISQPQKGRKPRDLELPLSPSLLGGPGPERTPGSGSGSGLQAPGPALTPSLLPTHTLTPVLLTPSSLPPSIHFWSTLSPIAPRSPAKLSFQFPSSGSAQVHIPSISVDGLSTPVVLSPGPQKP
As to conditions: protein: recombinant; tags: N-terminal GST; dsDNA, one strand shown. The gist of the method:
as §1

Another experiment has as its target T3, GABPA (Homo sapiens, UniProt Q06546 1-454).
T3 sequence: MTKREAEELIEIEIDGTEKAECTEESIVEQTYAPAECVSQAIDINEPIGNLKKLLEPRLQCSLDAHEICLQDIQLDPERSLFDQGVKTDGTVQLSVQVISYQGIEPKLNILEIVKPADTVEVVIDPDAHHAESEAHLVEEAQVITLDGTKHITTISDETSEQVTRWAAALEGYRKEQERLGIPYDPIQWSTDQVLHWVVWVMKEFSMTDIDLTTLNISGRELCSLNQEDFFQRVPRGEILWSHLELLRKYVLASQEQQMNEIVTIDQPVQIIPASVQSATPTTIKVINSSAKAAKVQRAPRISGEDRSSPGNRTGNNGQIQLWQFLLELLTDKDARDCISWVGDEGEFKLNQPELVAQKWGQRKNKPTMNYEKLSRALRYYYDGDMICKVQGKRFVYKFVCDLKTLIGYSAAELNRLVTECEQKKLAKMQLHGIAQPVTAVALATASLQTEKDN
As to conditions: protein: recombinant; tags: N-terminal GST; dsDNA, one strand shown. The gist of the method: as §1

The next experiment concerns the target T4, ERG (Homo sapiens, UniProt P11308 1-479).
T4 sequence: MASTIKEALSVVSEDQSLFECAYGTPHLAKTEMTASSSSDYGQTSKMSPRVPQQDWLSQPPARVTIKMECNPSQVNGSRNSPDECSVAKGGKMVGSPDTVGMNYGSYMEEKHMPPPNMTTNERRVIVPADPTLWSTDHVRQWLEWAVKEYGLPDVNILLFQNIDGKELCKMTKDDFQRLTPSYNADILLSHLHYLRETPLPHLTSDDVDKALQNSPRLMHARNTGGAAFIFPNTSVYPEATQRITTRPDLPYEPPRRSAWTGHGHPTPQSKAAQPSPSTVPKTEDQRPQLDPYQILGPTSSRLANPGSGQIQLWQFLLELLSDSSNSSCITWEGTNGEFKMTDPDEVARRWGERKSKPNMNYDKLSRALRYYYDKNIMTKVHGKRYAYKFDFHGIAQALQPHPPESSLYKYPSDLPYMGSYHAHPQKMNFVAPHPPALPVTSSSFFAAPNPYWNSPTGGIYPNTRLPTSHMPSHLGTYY
Particulars: protein: recombinant; tags: N-terminal GST; dsDNA, one strand shown. The gist of the method:
as §1

Another experiment addresses ELF1 (Homo sapiens, UniProt P32519 1-619). As to conditions: protein: recombinant; tags: N-terminal GST; dsDNA, one strand shown. Put shortly: as §1
The target of the next experiment is T5, EHF (Homo sapiens, UniProt Q9NZC4 1-300).
T5 sequence: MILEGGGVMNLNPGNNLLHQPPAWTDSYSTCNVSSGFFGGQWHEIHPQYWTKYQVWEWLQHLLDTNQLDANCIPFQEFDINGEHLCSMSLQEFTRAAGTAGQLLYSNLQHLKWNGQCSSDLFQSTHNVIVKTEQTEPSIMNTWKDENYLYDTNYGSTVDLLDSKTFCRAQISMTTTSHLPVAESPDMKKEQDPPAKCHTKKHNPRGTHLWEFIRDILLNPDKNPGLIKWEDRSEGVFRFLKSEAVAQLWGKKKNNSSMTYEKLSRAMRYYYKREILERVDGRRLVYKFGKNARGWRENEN
As to conditions: protein: recombinant; tags: N-terminal GST; dsDNA, one strand shown. The gist of the method: as §1

The next experiment concerns the target SPI1 (Homo sapiens, UniProt P17947 1-270). Particulars: protein: recombinant; tags: N-terminal GST; dsDNA, one strand shown. The gist of the method: as §1
The target in a further experiment is SPIB (Homo sapiens, UniProt Q01892 1-262). Particulars: protein: recombinant; tags: N-terminal GST; dsDNA, one strand shown. Put shortly:
as §1

The target in another experiment is T6, ELK3 (Homo sapiens, UniProt P41970 1-407).
T6 sequence: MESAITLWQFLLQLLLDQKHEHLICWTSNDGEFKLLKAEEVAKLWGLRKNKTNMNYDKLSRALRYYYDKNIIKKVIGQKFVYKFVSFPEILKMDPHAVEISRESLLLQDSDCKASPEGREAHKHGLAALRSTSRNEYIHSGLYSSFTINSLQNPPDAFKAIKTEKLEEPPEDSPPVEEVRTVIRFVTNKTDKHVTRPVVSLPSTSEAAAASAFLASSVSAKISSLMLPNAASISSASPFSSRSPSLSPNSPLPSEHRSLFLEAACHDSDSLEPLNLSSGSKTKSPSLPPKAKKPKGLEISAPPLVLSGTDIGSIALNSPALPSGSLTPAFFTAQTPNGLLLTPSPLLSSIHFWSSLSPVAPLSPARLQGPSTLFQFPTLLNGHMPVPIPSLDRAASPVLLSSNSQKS
As to conditions: protein: recombinant; tags: N-terminal GST; dsDNA, one strand shown. Put shortly:
as §1

A further experiment addresses T7, FEV (Homo sapiens, UniProt Q99581 1-238).
T7 sequence: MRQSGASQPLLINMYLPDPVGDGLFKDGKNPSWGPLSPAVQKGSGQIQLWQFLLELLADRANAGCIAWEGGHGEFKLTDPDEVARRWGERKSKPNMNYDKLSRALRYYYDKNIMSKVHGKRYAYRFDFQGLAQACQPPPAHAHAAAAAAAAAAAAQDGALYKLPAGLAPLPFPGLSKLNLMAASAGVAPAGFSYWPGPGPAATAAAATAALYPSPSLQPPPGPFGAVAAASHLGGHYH
Particulars: protein: recombinant; tags: N-terminal GST; dsDNA, one strand shown. Put shortly: as §1

A further experiment deals with ETV5 (Homo sapiens, UniProt P41161 1-510). As to conditions: protein: recombinant; tags: N-terminal GST; dsDNA, one strand shown. The gist of the method: as §1
Another experiment has as its target HSF1 (Homo sapiens, UniProt Q00613 1-529). Particulars: protein: recombinant; tags: N-terminal GST; chain copies: 3; dsDNA, one strand shown. The gist of the method:
as §1

The next experiment addresses T8, SPIC (Homo sapiens, UniProt Q8N5J4 1-248).
T8 sequence: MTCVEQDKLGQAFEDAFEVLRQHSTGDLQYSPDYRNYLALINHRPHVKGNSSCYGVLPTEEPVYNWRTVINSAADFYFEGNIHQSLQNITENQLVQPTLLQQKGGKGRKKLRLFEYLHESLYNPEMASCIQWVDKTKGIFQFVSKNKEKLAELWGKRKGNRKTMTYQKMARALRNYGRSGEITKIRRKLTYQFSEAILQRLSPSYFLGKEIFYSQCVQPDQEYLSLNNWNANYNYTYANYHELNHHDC
As to conditions: protein: recombinant; tags: N-terminal GST; dsDNA, one strand shown. The gist of the method:
as §1

For another experiment, the target named is ELF4 (Homo sapiens, UniProt Q99607 1-663). Particulars: protein: recombinant; tags: N-terminal GST; dsDNA, one strand shown. Put shortly:
as §1

For another experiment, the target named is T9, ELK4 (Homo sapiens, UniProt P28324-2 1-405).
T9 sequence: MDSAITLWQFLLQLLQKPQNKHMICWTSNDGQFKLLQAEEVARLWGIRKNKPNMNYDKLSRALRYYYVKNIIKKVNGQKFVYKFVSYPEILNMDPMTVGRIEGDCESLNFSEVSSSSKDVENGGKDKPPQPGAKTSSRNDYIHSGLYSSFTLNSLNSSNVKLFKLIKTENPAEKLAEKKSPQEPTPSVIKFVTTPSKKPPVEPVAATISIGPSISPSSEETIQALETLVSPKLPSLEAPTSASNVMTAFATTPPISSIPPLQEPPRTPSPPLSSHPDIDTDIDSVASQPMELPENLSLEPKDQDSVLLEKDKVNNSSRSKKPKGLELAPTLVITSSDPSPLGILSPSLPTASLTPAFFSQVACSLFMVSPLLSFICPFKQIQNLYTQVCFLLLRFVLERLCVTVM
As to conditions: protein: recombinant; tags: N-terminal GST; dsDNA, one strand shown. The gist of the method: as §1

A further experiment has as its target T10, ETV2 (Homo sapiens, UniProt O00321 1-342).
T10 sequence: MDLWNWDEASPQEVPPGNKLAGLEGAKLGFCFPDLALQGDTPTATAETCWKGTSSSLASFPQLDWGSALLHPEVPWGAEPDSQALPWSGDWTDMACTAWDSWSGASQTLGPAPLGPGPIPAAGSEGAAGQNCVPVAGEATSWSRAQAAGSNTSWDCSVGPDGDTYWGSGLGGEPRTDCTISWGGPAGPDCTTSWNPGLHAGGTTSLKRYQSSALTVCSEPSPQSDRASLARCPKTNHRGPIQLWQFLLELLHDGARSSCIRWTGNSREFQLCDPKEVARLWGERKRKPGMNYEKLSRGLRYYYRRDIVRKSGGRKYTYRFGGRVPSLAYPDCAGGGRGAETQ
As to conditions: protein: recombinant; tags: N-terminal GST; dsDNA, one strand shown. Put shortly:
as §1

The next experiment has as its target T11, ELF3 (Homo sapiens, UniProt P78545 1-371).
T11 sequence: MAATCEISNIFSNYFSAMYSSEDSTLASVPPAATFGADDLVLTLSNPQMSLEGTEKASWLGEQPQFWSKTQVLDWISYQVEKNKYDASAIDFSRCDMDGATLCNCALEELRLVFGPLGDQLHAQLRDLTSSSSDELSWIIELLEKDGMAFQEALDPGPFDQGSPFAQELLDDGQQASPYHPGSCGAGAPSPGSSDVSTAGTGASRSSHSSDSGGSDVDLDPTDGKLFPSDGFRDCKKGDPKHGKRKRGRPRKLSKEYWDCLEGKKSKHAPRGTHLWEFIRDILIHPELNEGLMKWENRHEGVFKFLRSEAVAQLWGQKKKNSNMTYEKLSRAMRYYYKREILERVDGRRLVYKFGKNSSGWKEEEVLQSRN
As to conditions: protein: recombinant; tags: N-terminal GST; dsDNA, one strand shown. Put shortly: as §1

A further experiment deals with ETV1 (Homo sapiens, UniProt P50549 1-477). As to conditions: protein: recombinant; tags: N-terminal GST; dsDNA, one strand shown. Put shortly: as §1
Chain of ETV1 (P50549 whole entry): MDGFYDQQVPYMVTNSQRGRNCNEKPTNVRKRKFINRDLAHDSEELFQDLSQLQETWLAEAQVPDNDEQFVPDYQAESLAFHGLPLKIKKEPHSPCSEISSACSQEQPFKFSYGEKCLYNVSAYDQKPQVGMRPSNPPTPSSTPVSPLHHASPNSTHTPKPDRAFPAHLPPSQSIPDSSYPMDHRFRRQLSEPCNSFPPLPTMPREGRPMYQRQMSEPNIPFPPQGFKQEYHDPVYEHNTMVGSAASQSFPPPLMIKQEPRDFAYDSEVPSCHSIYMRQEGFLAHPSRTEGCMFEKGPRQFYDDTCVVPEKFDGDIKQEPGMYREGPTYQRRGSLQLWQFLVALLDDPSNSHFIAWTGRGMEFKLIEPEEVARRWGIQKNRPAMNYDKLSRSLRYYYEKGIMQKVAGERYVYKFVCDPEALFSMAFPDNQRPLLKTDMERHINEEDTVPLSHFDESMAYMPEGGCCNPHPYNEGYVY

Chain of ELF4 (Q99607 whole entry): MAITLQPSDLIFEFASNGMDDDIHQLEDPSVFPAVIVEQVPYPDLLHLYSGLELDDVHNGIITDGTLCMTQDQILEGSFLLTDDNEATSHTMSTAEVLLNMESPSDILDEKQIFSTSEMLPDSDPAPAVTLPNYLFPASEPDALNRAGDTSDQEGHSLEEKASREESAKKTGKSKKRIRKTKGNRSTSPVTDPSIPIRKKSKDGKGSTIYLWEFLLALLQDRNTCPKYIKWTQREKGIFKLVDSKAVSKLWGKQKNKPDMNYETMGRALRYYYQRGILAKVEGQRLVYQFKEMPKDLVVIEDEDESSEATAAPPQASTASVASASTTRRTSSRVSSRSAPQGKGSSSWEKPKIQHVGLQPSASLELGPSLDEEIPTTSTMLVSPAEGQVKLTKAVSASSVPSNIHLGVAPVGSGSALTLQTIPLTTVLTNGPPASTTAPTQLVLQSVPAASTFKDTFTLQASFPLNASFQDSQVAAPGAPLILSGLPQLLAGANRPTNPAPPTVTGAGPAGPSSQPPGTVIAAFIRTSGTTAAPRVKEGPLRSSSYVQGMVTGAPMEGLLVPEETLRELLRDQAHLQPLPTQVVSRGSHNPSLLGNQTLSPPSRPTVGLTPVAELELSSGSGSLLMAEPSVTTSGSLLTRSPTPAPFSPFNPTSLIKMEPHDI
Chain of ETV5 (P41161 whole entry): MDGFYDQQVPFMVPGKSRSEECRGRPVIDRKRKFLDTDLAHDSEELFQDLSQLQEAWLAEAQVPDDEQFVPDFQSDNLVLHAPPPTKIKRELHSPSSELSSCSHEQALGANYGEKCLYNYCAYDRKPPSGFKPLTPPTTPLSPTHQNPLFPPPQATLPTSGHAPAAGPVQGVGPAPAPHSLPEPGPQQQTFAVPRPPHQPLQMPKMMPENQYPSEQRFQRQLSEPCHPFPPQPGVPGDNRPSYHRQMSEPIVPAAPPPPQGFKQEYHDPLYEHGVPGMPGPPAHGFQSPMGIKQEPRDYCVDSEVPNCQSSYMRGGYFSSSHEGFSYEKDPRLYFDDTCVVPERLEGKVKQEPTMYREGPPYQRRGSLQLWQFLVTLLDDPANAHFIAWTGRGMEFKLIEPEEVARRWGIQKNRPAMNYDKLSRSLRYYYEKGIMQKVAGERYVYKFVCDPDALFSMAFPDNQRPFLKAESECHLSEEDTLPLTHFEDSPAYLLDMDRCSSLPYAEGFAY
Chain of HSF1 (Q00613 whole entry): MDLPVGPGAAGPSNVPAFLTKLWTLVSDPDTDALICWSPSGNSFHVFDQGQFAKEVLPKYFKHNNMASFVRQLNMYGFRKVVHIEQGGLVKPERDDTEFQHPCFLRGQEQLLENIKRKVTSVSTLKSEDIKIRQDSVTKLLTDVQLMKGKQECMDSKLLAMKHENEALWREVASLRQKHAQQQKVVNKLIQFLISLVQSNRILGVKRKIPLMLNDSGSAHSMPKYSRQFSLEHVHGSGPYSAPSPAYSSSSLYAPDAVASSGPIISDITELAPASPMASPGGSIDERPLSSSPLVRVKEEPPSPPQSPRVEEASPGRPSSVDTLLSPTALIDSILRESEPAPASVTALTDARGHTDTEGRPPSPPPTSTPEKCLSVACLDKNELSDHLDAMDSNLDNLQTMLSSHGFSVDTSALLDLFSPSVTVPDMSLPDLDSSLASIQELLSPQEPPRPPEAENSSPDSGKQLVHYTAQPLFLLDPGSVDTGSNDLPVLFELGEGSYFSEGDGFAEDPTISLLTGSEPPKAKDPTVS
Chain of SPIB (Q01892 whole entry): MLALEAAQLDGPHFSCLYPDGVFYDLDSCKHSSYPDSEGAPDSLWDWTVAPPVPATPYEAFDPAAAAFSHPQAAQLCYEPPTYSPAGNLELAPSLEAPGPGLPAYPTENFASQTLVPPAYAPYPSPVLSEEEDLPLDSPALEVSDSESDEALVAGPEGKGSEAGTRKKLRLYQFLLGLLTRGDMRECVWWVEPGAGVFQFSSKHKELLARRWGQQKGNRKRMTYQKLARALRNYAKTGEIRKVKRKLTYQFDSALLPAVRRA
Chain of ELF1 (P32519 whole entry): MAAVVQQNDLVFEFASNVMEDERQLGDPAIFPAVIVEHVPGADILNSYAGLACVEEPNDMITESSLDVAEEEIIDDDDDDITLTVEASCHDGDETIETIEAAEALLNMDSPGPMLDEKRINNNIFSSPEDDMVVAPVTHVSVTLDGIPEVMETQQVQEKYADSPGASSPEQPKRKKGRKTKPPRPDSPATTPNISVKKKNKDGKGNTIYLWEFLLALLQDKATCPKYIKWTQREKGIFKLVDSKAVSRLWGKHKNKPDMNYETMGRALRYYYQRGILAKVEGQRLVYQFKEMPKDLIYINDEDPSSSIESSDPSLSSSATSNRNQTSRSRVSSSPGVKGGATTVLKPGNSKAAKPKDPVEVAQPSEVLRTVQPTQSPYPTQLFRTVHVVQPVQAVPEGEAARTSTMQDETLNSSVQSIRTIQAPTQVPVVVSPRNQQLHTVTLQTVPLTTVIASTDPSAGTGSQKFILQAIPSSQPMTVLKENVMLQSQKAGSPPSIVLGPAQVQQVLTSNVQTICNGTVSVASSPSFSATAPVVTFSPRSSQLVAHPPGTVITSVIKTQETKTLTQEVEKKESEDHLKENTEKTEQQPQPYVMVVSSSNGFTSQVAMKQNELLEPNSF

On to CCTGCA, for which the binding signal with FLI1 was 1.28 fold enrichment (6-mer frequency, TF over GST control); with ELK1 it was 1.3 fold enrichment (6-mer frequency, TF over GST control); with GABPA, 1.19 fold enrichment (6-mer frequency, TF over GST control); with ERG, 1.23 fold enrichment (6-mer frequency, TF over GST control); with ELF1, 1.36 fold enrichment (6-mer frequency, TF over GST control); with EHF, 1.42 fold enrichment (6-mer frequency, TF over GST control). The binding signal with SPI1 was 1.17 fold enrichment (6-mer frequency, TF over GST control); with SPIB it was 1.24 fold enrichment (6-mer frequency, TF over GST control); in the experiment with ELK3 it was 1.23 fold enrichment (6-mer frequency, TF over GST control); in the experiment with FEV, 1.26 fold enrichment (6-mer frequency, TF over GST control); with ETV5, 1.39 fold enrichment (6-mer frequency, TF over GST control); with HSF1, 1.11 fold enrichment (6-mer frequency, TF over GST control). The binding signal in the experiment with SPIC is 1.15 fold enrichment (6-mer frequency, TF over GST control); with ELF4 it was 1.3 fold enrichment (6-mer frequency, TF over GST control); with ELK4, 1.27 fold enrichment (6-mer frequency, TF over GST control); in the experiment with ETV2, 1.22 fold enrichment (6-mer frequency, TF over GST control); with ELF3, 1.68 fold enrichment (6-mer frequency, TF over GST control); with ETV1, 1.28 fold enrichment (6-mer frequency, TF over GST control).
